Results on 14 compounds are retold here after PubChem BioAssay.

Molecules are shown by their SMILES. The source made the active and inactive calls.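 The calls were made as follows, unless noted: active = fluorescence slope higher than the sample average by over 3 SD (cut at about -0.22 in these data, passing the limit was not always enough); inactive = the rest.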

The nature of assay [1]: inhibitors of TNFa-induced NFkB p65 translocation, primary screen, imaging, HUVEC, MLSMR starter and 10KST1 sets (AID 438;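 active = inhibition above 20% together with a positive visual image hit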;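 also: compound added about 3h40 before a 20 min TNFalpha stimulation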;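 as to inhibition: signal is the nuclear over cytoplasmic p65 intensity ratio per well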). The conditions noted are these: HUVEC TNFa-induced p65 nuclear translocation; cell count: measured here: nuclei count (cytotoxicity indicator), at 2.08 µM; inhibition: at 2 µM, stronger effect = higher value, 0% TNFa-plus-vehicle, 100% no-TNFa wells.
Assay [2] can be described thus: inhibitors of mutant huntingtin aggregation, primary screen, imaging, exon1htt(103Q)mCFP cells, high-content imaging (AID 483;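 active = visual image review flags a hit and inhibition of aggregation exceeds 20%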;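 also: compound exposure lasted 3 days before fixation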;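 as to nuclei count: percent of the per-plate median nuclei count of sample wells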). The conditions noted are these: exon1htt(103Q)mCFP cell line, aggregate imaging, at 2 µM; inhibition of aggregation: stronger effect = higher value; nuclei count: measured here: cell count, toxicity.
Assay [3] is described as follows: inhibitors of E-selectin induction by TNFa, primary screen, imaging, HUVEC, immunofluorescence, MLSMR starter and 10KST1 sets (AID 487;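 active = visually confirmed hit in the image check and inhibition above 20%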;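 as to inhibition: signal is fraction of cell area covered by stained E-selectin grains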;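 as to nuclei count: 100% = median nuclei count of all wells on the same plate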). Particulars: HUVEC TNFalpha-induced E-selectin immunofluorescence imaging, at 2 µM; inhibition: stronger effect = higher value; nuclei count: measured here: cell number, toxicity.
For assay [4], the target named is Voltage-gated potassium channel subunit beta-2 (Rattus norvegicus) (UniProt P62483). The assay can be described thus: KvBeta enzyme negative modulators, primary screen, biochemical, NADPH fluorescence (AID 622).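 Also: slope of raw intensity against log time taken from 70 to 1610 s.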 The conditions noted are these: recombinant KvBeta, 4-cyanobenzaldehyde reduction, at 10 µM, stronger effect = higher value.
Assay [5] shares this target. The assay can be described thus: KvBeta positive modulators, primary screen, biochemical, NADPH fluorescence (AID 623;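 active = NADPH fluorescence slope more negative than the mean of all samples by about 3 SD, 99.7% confidence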;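 also: fluorescence intensity change per second fitted from 20 to 320 s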). The conditions noted are these: Recombinant KvBeta, NADPH fluorescence decrease slope, 10 min; at 10 µM; stronger effect = lower value.
The target in assay [6] is Alpha-2C adrenergic receptor (Homo sapiens) (UniProt P18825). Kind of assay: modulators of alpha2C/GIRK thallium flux, primary screen, cell-based, HEK293 alpha2C/GIRK1/2 (AID 624;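 active = fluorescence slope after compound addition differing from the mean of all screened samples at 99.7% confidence, in either direction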;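 also: slope of fluorescence ratio to pre-addition baseline per second over 15 to 24 s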). The conditions noted are these: thallium flux BTC fluorescence, at 10 µM, actives lie on both sides.
Assay [7] in a line: inhibitors of Sendai virus-induced IRF3 signaling, primary screen, TLR/RLR signaling modifier project, cell-based, Sendai virus stimulus, luciferase, 10K MLSCN set (AID 602276;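 active = inhibition at or above 50% at 10 µM; inactive = inhibition below 50%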;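 also: firefly luciferase from ISG56 promoter only with Renilla not read in this screen; 0% = Sendai virus plus DMSO and 100% = medium plus DMSO without virus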). Particulars: HEK293 RL24 IRF3 luciferase reporter, at 10 µM, stronger effect = higher value. In general terms: Reporter assays use an easily measured gene product as a stand-in for the process of interest.
Assay [8] is described as follows: inhibitors of poly I:C-induced TLR3 signaling, primary screen, cell-based, poly I:C stimulus, luciferase, 10K MLSCN set (AID 602277;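 active = inhibition of the reporter signal at or above 50%; inactive = inhibition below 50%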). Particulars: HEK293-TLR3 RL24 IRF3 luciferase reporter, at 10 µM, stronger effect = higher value.

Sequence of Voltage-gated potassium channel subunit beta-2 (Rattus norvegicus) (P62483 whole entry, looked up): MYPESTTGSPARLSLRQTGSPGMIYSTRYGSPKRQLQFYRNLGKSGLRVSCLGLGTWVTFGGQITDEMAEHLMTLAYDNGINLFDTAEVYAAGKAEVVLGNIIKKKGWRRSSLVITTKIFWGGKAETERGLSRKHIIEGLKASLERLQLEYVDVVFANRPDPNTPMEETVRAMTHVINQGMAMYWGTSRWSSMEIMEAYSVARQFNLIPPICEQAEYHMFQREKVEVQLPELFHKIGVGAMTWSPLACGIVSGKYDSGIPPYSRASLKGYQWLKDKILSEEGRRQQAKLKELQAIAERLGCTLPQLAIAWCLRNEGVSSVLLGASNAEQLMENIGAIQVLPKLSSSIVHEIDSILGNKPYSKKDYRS
Sequence of Alpha-2C adrenergic receptor (Homo sapiens) (P18825 whole entry, looked up): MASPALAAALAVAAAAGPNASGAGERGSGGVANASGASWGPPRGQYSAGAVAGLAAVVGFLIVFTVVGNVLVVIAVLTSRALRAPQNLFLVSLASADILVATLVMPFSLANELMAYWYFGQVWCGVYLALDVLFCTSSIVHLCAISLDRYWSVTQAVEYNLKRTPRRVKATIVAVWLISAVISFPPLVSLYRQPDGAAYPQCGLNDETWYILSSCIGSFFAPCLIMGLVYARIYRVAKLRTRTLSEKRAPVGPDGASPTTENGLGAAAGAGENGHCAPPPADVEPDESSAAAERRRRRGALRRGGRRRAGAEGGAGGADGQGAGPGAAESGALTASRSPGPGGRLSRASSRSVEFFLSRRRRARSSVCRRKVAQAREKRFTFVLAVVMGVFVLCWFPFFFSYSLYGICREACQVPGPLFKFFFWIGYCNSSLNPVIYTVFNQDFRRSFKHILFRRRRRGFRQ

As usually defined, the inhibition is the drop in the measured response relative to a control, in per cent. Regarding `CC1CCCC(C)N1C(=O)COC(=O)c1ccc[nH]c1=O` (centres undefined), the cell count in assay [1] amounted to 476. For the same compound, the inhibition in assay [1] was 0% (inactive); in assay [3], 25.2% (inactive); in assay [7], 16.7% (inactive); in assay [8], 31.4% (inactive). In addition, the inhibition of aggregation in assay [2] is 3.4% (inactive). In addition, the nuclei count in assay [2] was 98.4%; in assay [3], 113%. In assay [4], the fluorescence slope is -0.326 (inactive). Moreover, the NADPH fluorescence slope in assay [5] is -7.3e-06 (inactive). In assay [6], the slope is 0.00649 (inactive).

Turning to `CCOC(=O)C(NC(=O)c1ccc(OC)cc1)(N1CCOCC1)C(F)(F)F` (centres undefined), in assay [1], the cell count worked out at 551. The inhibition in assay [1] is -0.5% (inactive); in assay [3], 29.4% (inactive); in assay [7] it was -14.4% (inactive); in assay [8], -22.3% (inactive). Also, in assay [2], the inhibition of aggregation is -14.5% (inactive). Besides, the nuclei count in assay [2] is 108%; in assay [3] it was 88.9%. Also, in assay [4], the fluorescence slope is -0.59 (inactive). For the same compound, the NADPH fluorescence slope in assay [5] is -4.2e-05 (inactive). Moreover, the slope in assay [6] is 0.00726 (inactive).

In the case of `CC(C)(C)OC(=O)N1CC=C2C(C#N)=C(N)C(C#N)(C#N)C(c3cccs3)C2C1` (centres undefined), the cell count in assay [1] stood at 828. The inhibition in assay [1] is 2.4% (inactive); in assay [3], -132% (inactive); in assay [7], 13.2% (inactive); in assay [8], 8.03% (inactive). The inhibition of aggregation in assay [2] is 16.5% (inactive). The results for the nuclei count in assay [2] and in assay [3] were 102% and 106%, respectively. For the same compound, the fluorescence slope in assay [4] is -0.476 (inactive). The NADPH fluorescence slope in assay [5] is -2.5e-05 (inactive). The slope in assay [6] is 0.00419 (inactive).

Regarding `O=C(c1cnccn1)N(c1ccccc1)C1(C(=O)NC2CCCC2)CCCCC1`, the cell count in assay [1] amounted to 630. In addition, the inhibition was -15.7% (inactive) in assay [1], -31.9% (inactive) in assay [3], 6.65% (inactive) in assay [7] and 16.5% (inactive) in assay [8]. Besides, the inhibition of aggregation in assay [2] is 4.8% (inactive). Moreover, the nuclei count in assay [2] was 96.4%; in assay [3] it was 116%. For the same compound, the fluorescence slope in assay [4] was -0.518 (inactive). Further, the NADPH fluorescence slope in assay [5] was -5.8e-05 (inactive). Moreover, in assay [6], the slope was 0.00495 (inactive).

Take `COc1cc(S(=O)(=O)N2CCC(N3CCCCC3)CC2)ccc1-n1cnnn1`: the cell count in assay [1] turned out to be 351. In addition, the inhibition in assay [1] is 6.9% (inactive); in assay [3], -20.4% (inactive); in assay [7], -9.28% (inactive); in assay [8] it was 3.24% (inactive). Further, in assay [2], the inhibition of aggregation is 14.1% (inactive). In addition, the nuclei count in assay [2] was 89.1%; in assay [3], 102%. Also, the fluorescence slope in assay [4] was -0.593 (inactive). In addition, the NADPH fluorescence slope in assay [5] is -7.9e-06 (inactive). Also, the slope in assay [6] is 0.00492 (inactive).

With `Cc1cc(C)c2c(CC(=O)NCc3ccco3)coc2c1`, the cell count in assay [1] came out at 262. The inhibition is 5.7% (inactive) in assay [1], 34.3% (inactive) in assay [3], 10.9% (inactive) in assay [7] and 21.2% (inactive) in assay [8]. Moreover, the inhibition of aggregation in assay [2] is 23.9% (inactive). Further, the nuclei count in assay [2] came out at 74.9%; in assay [3], 60.6%. Further, the fluorescence slope in assay [4] was -0.324 (inactive). Also, in assay [5], the NADPH fluorescence slope is 4e-05 (inactive). For the same compound, the slope in assay [6] was 0.00608 (inactive).

As for `CCOC(=O)c1[nH]c(C)c(C(=O)NC)c1C`, the cell count in assay [1] was 627. Besides, the inhibition in assay [1] was -1.3% (inactive); in assay [3] it was -37.7% (inactive); in assay [7], 9.49% (inactive); in assay [8] it was 27.6% (inactive). Further, the inhibition of aggregation in assay [2] is 0.2% (inactive). Further, the nuclei count amounted to 105% in assay [2] and 103% in assay [3]. Moreover, in assay [4], the fluorescence slope is -0.563 (inactive). Moreover, the NADPH fluorescence slope in assay [5] was -1.3e-05 (inactive). In addition, the slope in assay [6] is 0.00529 (inactive).

Turning to `CC1CCN(S(=O)(=O)c2cccc(C(=O)Nc3ccccn3)c2)CC1`, in assay [1], the cell count was 338. Also, the inhibition in assay [1] is -4.3% (inactive); in assay [3] it was 4.5% (inactive); in assay [7], 18.4% (inactive); in assay [8], 23.9% (inactive). For the same compound, the inhibition of aggregation in assay [2] is 26.3% (inactive). Further, the values for the nuclei count in assay [2] and in assay [3] were 78% and 90.4%, respectively. Also, in assay [4], the fluorescence slope is -0.338 (inactive). Also, the NADPH fluorescence slope in assay [5] was -4.1e-05 (inactive). The slope in assay [6] is 0.00478 (inactive).

Regarding `CCCc1cc(=O)oc2c(C)c3occ(C)c3cc12`, in assay [1], the cell count amounted to 486. Further, the inhibition in assay [1] is 2.1% (inactive); in assay [3], -11.9% (inactive); in assay [7] it was 2.73% (inactive); in assay [8], 6.19% (inactive). Moreover, the inhibition of aggregation in assay [2] was -5.5% (inactive). Besides, the nuclei count amounted to 99.6% in assay [2] and 109% in assay [3]. The fluorescence slope in assay [4] was -0.57 (inactive). The NADPH fluorescence slope in assay [5] was -4.7e-05 (inactive). For the same compound, in assay [6], the slope was 0.00609 (inactive).

For the compound `CCCCC(=O)NCCc1cc2ccc(OC)cc2[nH]c1=O`, the cell count in assay [1] worked out at 341. Moreover, the inhibition in assay [1] is -17% (inactive); in assay [3] it was -5.9% (inactive); in assay [7] it was -3.47% (inactive); in assay [8] it was 98.8% (active). In assay [2], the inhibition of aggregation was 25.1% (inactive). For the same compound, the nuclei count in assay [2] worked out at 84.4%; in assay [3], 91.4%. Further, in assay [4], the fluorescence slope is -0.464 (inactive). Further, the NADPH fluorescence slope in assay [5] was -0.000398 (inactive). For the same compound, the slope in assay [6] is 0.00611 (inactive).

On to `CS(=O)(=O)C1=C(O)C(=O)N(c2ccccc2)C1c1ccccc1` (centres undefined), for which the cell count in assay [1] is 415. For the same compound, the inhibition was -6% (inactive) in assay [1], -41.9% (inactive) in assay [3], -1.92% (inactive) in assay [7] and 26.4% (inactive) in assay [8]. The inhibition of aggregation in assay [2] is -10.4% (inactive). Besides, the values for the nuclei count in assay [2] and in assay [3] were 103% and 132%, respectively. The fluorescence slope in assay [4] is -0.439 (inactive). Further, the NADPH fluorescence slope in assay [5] was 1.7e-05 (inactive). In addition, the slope in assay [6] was 0.00632 (inactive).

As for `CCN(CC)Cc1csc(C(N)=O)c1`, in assay [1], the cell count is 617. Also, the inhibition was -1.2% (inactive) in assay [1], -26% (inactive) in assay [3], 5.97% (inactive) in assay [7] and 23.4% (inactive) in assay [8]. Also, the inhibition of aggregation in assay [2] was 0.5% (inactive). In addition, the nuclei count in assay [2] is 102%; in assay [3] it was 83%. Further, in assay [4], the fluorescence slope is -0.612 (inactive). In addition, the NADPH fluorescence slope in assay [5] was -6.9e-06 (inactive). The slope in assay [6] is 0.00652 (inactive).

With `CCCn1c(SCC(=O)Nc2ccccc2C(=O)OC)nc2c1c(=O)n(C)c(=O)n2C`, in assay [1], the cell count was found to be 576. Besides, the inhibition in assay [1] was -10.9% (inactive); in assay [3], -152% (inactive); in assay [7] it was 15.9% (inactive); in assay [8] it was 13% (inactive). Also, the inhibition of aggregation in assay [2] is 20.6% (inactive). In addition, the nuclei count was 95.3% in assay [2] and 84.8% in assay [3]. For the same compound, the fluorescence slope in assay [4] is -0.395 (inactive). Besides, in assay [5], the NADPH fluorescence slope was -7.6e-05 (inactive). Besides, in assay [6], the slope was 0.00511 (inactive).

Consider `CCOc1cc(C2C3=C(CCCC3=O)N(C)C3=C2C(=O)CCC3)cc(Cl)c1O`, for which the cell count in assay [1] is 413. The inhibition was 12.5% (inactive) in assay [1], -17.1% (inactive) in assay [3], 4.36% (inactive) in assay [7] and 26.6% (inactive) in assay [8]. The inhibition of aggregation in assay [2] is -3.2% (inactive). Moreover, the nuclei count in assay [2] was 94.1%; in assay [3], 112%. For the same compound, the fluorescence slope in assay [4] is -0.43 (inactive). For the same compound, in assay [5], the NADPH fluorescence slope was 5.6e-06 (inactive). Also, in assay [6], the slope was 0.00638 (inactive).
